ChEMBL document CHEMBL1961873, “Compounds: GSK PKIS; Assays: Nanosyn kinase panel” (2012)

Assays:
[1] = molecular target: Sphingosine kinase 1 (Homo sapiens) (UniProt Q9NYA1); conditions: at 1 µM;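 further: mean SPHK1 inhibition value reported from the GSK PKIS kinase panel screen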
[2] = molecular target: T1, Sphingosine kinase 2 (Homo sapiens) (UniProt Q9NRA0); conditions: at 0.1 µM
T1 sequence (whole entry): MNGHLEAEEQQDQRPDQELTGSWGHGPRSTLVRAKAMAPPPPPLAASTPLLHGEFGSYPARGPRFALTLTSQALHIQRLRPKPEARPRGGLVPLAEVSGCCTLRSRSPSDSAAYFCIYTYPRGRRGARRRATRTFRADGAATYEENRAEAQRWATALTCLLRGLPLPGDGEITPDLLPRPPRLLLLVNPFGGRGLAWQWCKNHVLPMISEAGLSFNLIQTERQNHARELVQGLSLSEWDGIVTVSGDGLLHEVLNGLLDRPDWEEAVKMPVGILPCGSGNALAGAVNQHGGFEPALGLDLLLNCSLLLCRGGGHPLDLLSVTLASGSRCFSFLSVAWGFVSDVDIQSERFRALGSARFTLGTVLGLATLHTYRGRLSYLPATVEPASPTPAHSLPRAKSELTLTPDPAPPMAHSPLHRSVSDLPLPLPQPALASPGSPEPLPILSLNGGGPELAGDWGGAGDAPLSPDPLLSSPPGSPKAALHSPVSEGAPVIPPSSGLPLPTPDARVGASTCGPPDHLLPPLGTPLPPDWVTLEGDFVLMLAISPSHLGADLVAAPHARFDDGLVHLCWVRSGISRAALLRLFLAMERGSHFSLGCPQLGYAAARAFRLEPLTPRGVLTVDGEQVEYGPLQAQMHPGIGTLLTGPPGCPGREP

[3] = molecular target: T1, Sphingosine kinase 2 (Homo sapiens); conditions: at 1 µM
[4] = molecular target: Casein kinase II subunit alpha (Homo sapiens) (UniProt P68400); conditions: at 0.1 µM
[5] = molecular target: Casein kinase II subunit alpha (Homo sapiens) (UniProt P68400); conditions: at 1 µM
[6] = molecular target: T2, Inhibitor of nuclear factor kappa-B kinase subunit alpha (Homo sapiens) (UniProt O15111); conditions: at 0.1 µM
T2 sequence (whole entry): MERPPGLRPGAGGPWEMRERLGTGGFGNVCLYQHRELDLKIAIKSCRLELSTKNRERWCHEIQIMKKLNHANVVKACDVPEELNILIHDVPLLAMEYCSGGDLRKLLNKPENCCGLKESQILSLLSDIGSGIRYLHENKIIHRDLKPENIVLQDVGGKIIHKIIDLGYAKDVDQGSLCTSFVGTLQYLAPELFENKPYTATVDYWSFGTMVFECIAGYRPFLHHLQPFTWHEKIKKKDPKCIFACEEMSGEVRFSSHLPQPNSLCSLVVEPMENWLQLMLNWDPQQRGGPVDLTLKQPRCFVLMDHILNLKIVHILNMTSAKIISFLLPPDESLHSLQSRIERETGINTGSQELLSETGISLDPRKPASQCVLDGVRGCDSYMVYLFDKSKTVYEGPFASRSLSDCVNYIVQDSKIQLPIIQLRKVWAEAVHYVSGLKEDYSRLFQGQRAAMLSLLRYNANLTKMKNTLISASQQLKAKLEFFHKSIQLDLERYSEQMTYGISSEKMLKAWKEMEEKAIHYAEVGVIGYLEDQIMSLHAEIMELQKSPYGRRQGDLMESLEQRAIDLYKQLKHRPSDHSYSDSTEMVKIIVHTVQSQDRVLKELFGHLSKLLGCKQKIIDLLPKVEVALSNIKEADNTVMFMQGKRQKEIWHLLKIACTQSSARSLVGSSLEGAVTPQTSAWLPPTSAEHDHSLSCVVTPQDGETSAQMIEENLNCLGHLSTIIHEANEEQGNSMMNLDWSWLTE

[7] = molecular target: T2, Inhibitor of nuclear factor kappa-B kinase subunit alpha (Homo sapiens); conditions: at 1 µM
[8] = molecular target: T3, Inhibitor of nuclear factor kappa-B kinase subunit beta (Homo sapiens) (UniProt O14920); conditions: at 0.1 µM
T3 sequence (whole entry): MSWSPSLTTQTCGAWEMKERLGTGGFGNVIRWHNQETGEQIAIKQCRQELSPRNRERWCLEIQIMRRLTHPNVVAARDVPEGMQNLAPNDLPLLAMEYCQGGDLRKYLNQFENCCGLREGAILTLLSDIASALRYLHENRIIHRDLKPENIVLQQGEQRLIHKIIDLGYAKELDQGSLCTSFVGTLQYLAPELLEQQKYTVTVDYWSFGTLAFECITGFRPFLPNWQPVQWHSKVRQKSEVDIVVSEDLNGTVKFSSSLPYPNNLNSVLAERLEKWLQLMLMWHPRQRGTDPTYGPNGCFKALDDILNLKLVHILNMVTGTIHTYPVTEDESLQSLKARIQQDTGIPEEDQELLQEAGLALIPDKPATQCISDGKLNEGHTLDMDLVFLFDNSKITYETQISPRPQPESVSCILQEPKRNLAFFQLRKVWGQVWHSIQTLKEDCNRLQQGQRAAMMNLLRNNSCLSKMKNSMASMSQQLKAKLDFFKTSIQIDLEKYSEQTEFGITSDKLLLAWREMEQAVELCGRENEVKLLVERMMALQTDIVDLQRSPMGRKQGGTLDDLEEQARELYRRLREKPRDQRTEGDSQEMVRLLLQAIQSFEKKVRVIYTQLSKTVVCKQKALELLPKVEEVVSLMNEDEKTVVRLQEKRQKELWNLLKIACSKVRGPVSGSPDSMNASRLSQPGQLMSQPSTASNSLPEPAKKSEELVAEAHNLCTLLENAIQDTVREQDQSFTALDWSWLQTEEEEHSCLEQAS

[9] = molecular target: T3, Inhibitor of nuclear factor kappa-B kinase subunit beta (Homo sapiens); conditions: at 1 µM
[10] = molecular target: T4, Inhibitor of nuclear factor kappa-B kinase subunit epsilon (Homo sapiens) (UniProt Q14164); conditions: at 0.1 µM
T4 sequence (whole entry): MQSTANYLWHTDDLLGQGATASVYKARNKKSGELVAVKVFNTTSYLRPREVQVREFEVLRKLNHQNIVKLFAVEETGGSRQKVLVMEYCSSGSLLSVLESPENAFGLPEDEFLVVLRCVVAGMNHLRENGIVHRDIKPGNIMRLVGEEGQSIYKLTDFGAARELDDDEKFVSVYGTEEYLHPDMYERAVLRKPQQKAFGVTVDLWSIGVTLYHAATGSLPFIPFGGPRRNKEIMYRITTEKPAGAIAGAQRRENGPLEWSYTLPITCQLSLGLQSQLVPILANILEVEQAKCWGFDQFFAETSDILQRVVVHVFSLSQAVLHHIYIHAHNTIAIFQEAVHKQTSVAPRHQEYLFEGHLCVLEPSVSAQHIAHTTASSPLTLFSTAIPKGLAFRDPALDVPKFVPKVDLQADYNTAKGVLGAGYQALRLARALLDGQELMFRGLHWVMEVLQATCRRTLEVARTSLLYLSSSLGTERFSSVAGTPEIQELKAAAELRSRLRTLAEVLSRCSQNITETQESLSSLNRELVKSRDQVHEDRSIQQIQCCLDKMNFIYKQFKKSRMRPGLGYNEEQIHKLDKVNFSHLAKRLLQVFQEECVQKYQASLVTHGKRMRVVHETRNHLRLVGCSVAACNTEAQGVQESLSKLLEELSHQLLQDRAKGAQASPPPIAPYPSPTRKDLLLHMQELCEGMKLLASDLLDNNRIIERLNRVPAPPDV

[11] = molecular target: T4, Inhibitor of nuclear factor kappa-B kinase subunit epsilon (Homo sapiens); conditions: at 1 µM
[12] = molecular target: T5, Serine/threonine-protein kinase Nek1 (Homo sapiens) (UniProt Q96PY6); conditions: at 0.1 µM
T5 sequence (whole entry): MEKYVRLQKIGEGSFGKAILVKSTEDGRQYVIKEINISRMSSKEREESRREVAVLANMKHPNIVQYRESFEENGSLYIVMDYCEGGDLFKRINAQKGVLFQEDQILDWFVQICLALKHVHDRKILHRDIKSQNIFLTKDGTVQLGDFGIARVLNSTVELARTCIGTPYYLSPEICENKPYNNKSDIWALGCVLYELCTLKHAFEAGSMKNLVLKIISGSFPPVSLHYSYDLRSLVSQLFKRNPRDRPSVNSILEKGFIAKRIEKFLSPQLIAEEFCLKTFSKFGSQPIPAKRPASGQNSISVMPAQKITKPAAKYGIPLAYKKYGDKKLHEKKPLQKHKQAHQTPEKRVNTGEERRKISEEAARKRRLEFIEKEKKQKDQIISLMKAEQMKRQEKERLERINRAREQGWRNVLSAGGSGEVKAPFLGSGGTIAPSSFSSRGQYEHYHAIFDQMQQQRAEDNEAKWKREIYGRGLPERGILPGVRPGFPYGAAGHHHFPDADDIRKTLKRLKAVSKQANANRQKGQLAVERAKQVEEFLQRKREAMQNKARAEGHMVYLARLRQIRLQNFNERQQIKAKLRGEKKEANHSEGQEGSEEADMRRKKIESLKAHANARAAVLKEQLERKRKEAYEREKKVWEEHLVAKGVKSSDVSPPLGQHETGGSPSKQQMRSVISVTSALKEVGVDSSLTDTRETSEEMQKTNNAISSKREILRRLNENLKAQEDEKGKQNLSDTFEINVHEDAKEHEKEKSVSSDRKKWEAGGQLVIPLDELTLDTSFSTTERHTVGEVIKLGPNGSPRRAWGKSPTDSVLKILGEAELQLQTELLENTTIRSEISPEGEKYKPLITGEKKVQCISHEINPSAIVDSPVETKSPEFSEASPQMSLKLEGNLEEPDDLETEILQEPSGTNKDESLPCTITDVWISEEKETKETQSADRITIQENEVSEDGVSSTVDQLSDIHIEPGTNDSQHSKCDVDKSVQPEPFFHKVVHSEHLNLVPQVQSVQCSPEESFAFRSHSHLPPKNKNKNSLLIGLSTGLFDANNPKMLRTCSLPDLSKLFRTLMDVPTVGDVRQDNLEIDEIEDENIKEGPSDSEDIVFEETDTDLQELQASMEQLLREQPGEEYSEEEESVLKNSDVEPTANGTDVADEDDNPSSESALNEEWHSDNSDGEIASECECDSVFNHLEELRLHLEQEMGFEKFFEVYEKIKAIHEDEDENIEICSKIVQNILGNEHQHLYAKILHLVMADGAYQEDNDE

[13] = molecular target: T5, Serine/threonine-protein kinase Nek1 (Homo sapiens); conditions: at 1 µM
[14] = molecular target: T6, Serine/threonine-protein kinase Nek2 (Homo sapiens) (UniProt P51955); conditions: at 0.1 µM
T6 sequence (whole entry): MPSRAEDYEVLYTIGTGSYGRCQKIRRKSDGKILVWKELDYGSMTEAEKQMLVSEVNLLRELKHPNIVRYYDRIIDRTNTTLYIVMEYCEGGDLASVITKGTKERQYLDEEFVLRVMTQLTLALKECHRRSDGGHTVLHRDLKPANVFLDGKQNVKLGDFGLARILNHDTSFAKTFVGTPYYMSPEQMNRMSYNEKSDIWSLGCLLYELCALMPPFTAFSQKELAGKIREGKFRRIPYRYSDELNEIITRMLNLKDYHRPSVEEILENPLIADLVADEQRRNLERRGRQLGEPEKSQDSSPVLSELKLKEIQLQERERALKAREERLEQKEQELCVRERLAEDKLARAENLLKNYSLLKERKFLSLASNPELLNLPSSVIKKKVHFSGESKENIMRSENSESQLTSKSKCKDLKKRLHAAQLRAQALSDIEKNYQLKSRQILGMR

[15] = molecular target: T6, Serine/threonine-protein kinase Nek2 (Homo sapiens); conditions: at 1 µM
[16] = molecular target: Serine/threonine-protein kinase Nek6 (Homo sapiens) (UniProt Q9HC98); conditions: at 0.1 µM
[17] = molecular target: Serine/threonine-protein kinase Nek6 (Homo sapiens) (UniProt Q9HC98); conditions: at 1 µM
[18] = molecular target: Serine/threonine-protein kinase Nek7 (Homo sapiens) (UniProt Q8TDX7); conditions: at 0.1 µM
[19] = molecular target: Serine/threonine-protein kinase Nek7 (Homo sapiens) (UniProt Q8TDX7); conditions: at 1 µM
[20] = molecular target: T7, Serine/threonine-protein kinase Nek9 (Homo sapiens) (UniProt Q8TD19); conditions: at 0.1 µM;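 further: reported value is the mean percent inhibition of NEK9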
T7 sequence (whole entry): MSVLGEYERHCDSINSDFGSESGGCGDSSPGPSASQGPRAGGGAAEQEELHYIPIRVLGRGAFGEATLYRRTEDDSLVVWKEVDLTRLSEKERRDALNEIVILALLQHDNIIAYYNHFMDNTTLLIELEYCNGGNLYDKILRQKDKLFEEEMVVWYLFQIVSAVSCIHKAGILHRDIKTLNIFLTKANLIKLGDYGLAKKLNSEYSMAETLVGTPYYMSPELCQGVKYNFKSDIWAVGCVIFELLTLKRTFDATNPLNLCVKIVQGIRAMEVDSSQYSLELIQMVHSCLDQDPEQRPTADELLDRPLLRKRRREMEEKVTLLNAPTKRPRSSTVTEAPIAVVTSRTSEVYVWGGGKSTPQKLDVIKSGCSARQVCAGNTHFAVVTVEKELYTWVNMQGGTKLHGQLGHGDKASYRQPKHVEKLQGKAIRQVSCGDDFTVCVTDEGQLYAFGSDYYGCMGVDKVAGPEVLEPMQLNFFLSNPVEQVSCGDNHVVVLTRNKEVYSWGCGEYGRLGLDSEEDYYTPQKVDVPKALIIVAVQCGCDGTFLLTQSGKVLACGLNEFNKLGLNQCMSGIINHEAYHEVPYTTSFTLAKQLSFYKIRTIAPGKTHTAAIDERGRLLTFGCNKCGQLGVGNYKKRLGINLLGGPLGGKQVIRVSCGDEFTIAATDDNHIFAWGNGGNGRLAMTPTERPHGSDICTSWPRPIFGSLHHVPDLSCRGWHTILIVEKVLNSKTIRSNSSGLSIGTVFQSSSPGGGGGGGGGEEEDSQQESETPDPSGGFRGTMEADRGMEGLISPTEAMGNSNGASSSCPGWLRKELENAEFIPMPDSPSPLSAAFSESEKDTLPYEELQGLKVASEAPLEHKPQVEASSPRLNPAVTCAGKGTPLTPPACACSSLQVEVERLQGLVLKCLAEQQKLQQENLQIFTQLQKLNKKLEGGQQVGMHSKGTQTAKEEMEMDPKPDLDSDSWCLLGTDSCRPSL

Casein kinase II subunit alpha (Homo sapiens), sequence (P68400 whole entry, looked up): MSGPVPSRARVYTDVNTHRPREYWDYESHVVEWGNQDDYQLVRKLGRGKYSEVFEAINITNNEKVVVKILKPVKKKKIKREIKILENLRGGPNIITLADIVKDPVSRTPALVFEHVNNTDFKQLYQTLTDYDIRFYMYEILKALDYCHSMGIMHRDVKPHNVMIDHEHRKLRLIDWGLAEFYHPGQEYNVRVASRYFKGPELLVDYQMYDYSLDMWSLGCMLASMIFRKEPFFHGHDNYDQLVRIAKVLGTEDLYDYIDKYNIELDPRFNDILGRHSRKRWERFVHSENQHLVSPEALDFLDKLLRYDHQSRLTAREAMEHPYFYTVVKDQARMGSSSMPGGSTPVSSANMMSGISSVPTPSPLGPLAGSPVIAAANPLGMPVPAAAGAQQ
Serine/threonine-protein kinase Nek7 (Homo sapiens), sequence (Q8TDX7 whole entry, looked up): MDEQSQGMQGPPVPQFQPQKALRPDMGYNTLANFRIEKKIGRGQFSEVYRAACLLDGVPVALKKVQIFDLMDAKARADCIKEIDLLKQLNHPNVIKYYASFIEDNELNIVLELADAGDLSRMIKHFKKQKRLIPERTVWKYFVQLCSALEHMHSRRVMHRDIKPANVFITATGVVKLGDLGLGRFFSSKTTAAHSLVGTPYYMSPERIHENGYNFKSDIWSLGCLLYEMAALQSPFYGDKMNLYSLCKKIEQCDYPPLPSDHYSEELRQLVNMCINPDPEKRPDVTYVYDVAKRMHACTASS
Serine/threonine-protein kinase Nek6 (Homo sapiens), sequence (Q9HC98 whole entry): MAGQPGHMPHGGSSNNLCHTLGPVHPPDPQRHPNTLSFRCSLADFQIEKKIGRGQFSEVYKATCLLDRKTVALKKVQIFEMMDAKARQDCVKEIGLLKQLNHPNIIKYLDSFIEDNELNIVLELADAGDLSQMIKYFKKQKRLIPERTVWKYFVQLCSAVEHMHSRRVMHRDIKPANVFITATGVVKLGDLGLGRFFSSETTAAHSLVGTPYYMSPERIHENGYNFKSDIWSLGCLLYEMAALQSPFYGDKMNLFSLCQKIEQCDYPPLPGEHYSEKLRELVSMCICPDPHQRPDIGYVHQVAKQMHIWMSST
Sphingosine kinase 1 (Homo sapiens), sequence (Q9NYA1 whole entry): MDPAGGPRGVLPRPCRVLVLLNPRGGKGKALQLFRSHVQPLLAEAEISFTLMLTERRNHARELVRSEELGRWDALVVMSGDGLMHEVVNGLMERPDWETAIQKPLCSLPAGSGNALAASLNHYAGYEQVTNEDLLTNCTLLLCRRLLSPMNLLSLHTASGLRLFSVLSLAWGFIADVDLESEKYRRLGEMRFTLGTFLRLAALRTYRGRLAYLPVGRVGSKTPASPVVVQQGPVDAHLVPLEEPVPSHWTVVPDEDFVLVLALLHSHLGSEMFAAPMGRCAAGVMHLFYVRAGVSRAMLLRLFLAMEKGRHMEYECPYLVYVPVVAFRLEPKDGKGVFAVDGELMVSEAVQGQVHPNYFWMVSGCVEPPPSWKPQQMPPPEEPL

SMILES | inhibition [1] [%] | inhibition [2] [%] | inhibition [3] [%] | inhibition [4] [%] | inhibition [5] [%] | inhibition [6] [%] | inhibition [7] [%] | inhibition [8] [%] | inhibition [9] [%] | inhibition [10] [%] | inhibition [11] [%] | inhibition [12] [%] | inhibition [13] [%] | inhibition [14] [%] | inhibition [15] [%] | inhibition [16] [%] | inhibition [17] [%] | inhibition [18] [%] | inhibition [19] [%] | inhibition [20] [%]
COC(=O)Nc1nc2ccc(Sc3ccc(NC(=O)Nc4cc(C(F)(F)F)ccc4F)cc3)cc2[nH]1 | 4.23 | -0.54 | -0.1 | 2.02 | 6.92 | 2.75 | -2 | -0.76 | -1.08 | -0.58 | -1.36 | -0.58 | 1.18 | 0.6 | -0.82 | 0.73 | -0.98 | -0.35 | -3.05 | -1.77
COc1ccc2cc(-c3c(-c4ccncc4)nc(-c4ccc(S(C)(=O)=O)cc4C)n3C)ccc2c1 | -0.37 | -0.27 | 4.01 | 3.63 | 4.57 | -0.1 | 3.23 | 6.82 | 7.83 | 6.25 | 7.25 | 3.37 | 4.4 | 5.82 | 4.5 | 0.49 | 4.51 | 5.77 | 4.57 | 6.52
